Compound activity: PubChem BioAssay, National Center for Advancing Translational Sciences (NCATS)
KB-V1 MDR tox: kills drug-selected multidrug resistant KB-V1 cells. KB-V1 MDR cells viability, CellTiter-Glo, 72 h. Potency, µM (doses to about 46.1 µM), hits mostly cytotoxic. 400,000 tested, 3.4% active; note: % is set by controls: 0 for no effect and ±100 for the full control effect; nearly all actives have a fitted effect of over 60% in size
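KB-V1, DMEM (no phenol red) + 10% FBS; cpd pin-transferred, titration series; 72 h, 37 degrees C; CellTiter-Glo, luminescence. Data normalized, curve-fit.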
PTAP TSG101 blk: blocks PTAP/TSG101 interaction to inhibit HIV-1 budding | Q99816 | Potency, µM (highest dose often 115 µM), without a hit: at the highest dose activity change, negative = inhibition, most hits filed as inhibitors | Fluorescence polarization, FITC-PTAP peptide / Tsg101 binding | AID 493005 | 340,000 tested, under 10 active; active = well fitted inhibition curve with a large enough effect in the main read-out, with a control signal flat, not every such curve was filed as active; inconclusive = small, poorly fitted or top-dose-only effect, or effect the other way, or a change in a side signal; inactive = no such curve, though single readings can be large or run the other way; note: % of control where 0% means no effect
Target sequence (Q99816 whole entry, looked up): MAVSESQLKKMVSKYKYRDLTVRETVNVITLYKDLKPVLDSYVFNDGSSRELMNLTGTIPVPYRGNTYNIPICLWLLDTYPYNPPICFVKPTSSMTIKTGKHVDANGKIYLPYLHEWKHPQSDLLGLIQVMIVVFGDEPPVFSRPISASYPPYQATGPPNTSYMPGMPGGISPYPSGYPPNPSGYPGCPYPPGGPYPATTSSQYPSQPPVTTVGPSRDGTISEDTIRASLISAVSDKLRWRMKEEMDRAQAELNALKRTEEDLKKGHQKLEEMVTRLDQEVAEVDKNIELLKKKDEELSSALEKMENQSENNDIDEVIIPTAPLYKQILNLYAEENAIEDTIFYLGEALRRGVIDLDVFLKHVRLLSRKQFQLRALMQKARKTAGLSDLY
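Fluorescence anisotropy tracks displacement of a FITC-tagged PTAP peptide (50 nM) from the Tsg101 binding domain (10 uM), following a 20 min room-temperature incubation at pH 7.5.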
SW480 rereplic: inducers of DNA re-replication in SW480 colon cancer cells; SW480 DNA re-replication, Hoechst DNA content imaging, 48 h; Potency, µM (highest dose often 46.1 µM), inactives show at the top dose re-replication activation, hits mostly activators; 340,000 tested, 1.8% active; note: % of control where 0% means no effect; nearly all actives have a fitted effect of over 55% in size
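Quantitative HTS format with DMSO vehicle controls; 48 hr drug incubation at 37 C, then 40 min Hoechst staining and scanning imager measurement at 405 nm excitation.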
PINK1 modulator: modulators of PINK1 expression. 410,000 tested, 0.2% active. Potency, µM (top dose mostly 76.6 µM), without a hit: top-dose activation (PINK1 increase), hits mostly activators. AID 624263. PINK1 immunofluorescence, high-content cytometry, 24 h; active = well fitted activation curve with a large enough effect; inconclusive = small, poorly fitted or top-dose-only effect; cell line not stated here; note: % of control where 0% means no effect; nearly all actives have a fitted effect of over 65% in size
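Readout is PINK1 immunofluorescence, quantified alongside mitochondrial, cell and nuclear markers by laser-scanning microplate cytometry. Cells from a stable line were exposed to compound titrations (5 concentrations) for 24 hours, with CCCP controls.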
MCF10A rerep: DNA re-replication induction in MCF 10a cells; AID 624296; MCF 10A DNA re-replication, Hoechst nuclear intensity, 48 h; Potency, µM (series often up to 46.1 µM), without a hit: at the top dose activity, positive = re-replication, most hits filed as activators; 350,000 tested, 2.9% active; note: % of control where 0% means no effect; nearly all actives have a fitted effect of over 50% in size
KB-3-1 tox: KB-3-1 parental cell cytotoxicity | KB-3-1 viability, CellTiter-Glo ATP luminescence, 72 h | Potency, µM (top dose mostly 46.1 µM), usual class: cytotoxic | 400,000 tested, 1.4% active | AID 1347075; note: % is set by controls: 0 for no effect and ±100 for the full control effect; nearly all actives have a fitted effect of over 60% in size
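Parental KB-3-1 viability, qHTS format: 72 h compound exposure, 37 °C; CellTiter-Glo; media-only wells and DMSO plates as controls; concentration-effect fits on corrected data.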
Numbers without * were called inactive; [ ] = dose if it differs, or a comment. Hits are enriched below; roughly 6.8% of the tested compounds scored in any of these assays. Unless noted, calls come from the whole dose curve; as a rule, active = well fitted curve in the direction sought with a large enough effect; inconclusive = small, poorly fitted or top-dose-only effect, or another doubt; inactive = no such curve, though single readings can be large; an effect the other way counts as inactive or inconclusive. Potency is the fitted concentration of half-maximal effect.

Screening CC(C)(C)c1cc([N+](=O)[O-])cc(C(C)(C)C)c1O returned KB-V1 MDR tox inactive, PTAP TSG101 blk -3%, SW480 rereplic -13%, PINK1 modulator 5µM*, MCF10A rerep 13% and KB-3-1 tox 12µM*.
Screening CCN(CC)C(=O)c1c(C)[nH]c(=S)c(C#N)c1-c1ccco1 returned KB-V1 MDR tox inactive, PTAP TSG101 blk -4%, SW480 rereplic inconclusive, PINK1 modulator 0%, MCF10A rerep inconclusive and KB-3-1 tox inactive.
COC(=O)[C@@H]1N=C(c2ccc(OC)cc2)O[C@]12C(=O)N(Cc1ccc(OC)cc1)c1ccccc12 was read as KB-V1 MDR tox 23µM*, PINK1 modulator 0% and KB-3-1 tox inconclusive.
`CCCCn1c(=O)c(C(=O)Nc2ccccc2C)c(O)c2ccccc21` gave KB-V1 MDR tox inactive, PTAP TSG101 blk -3%, SW480 rereplic 0%, PINK1 modulator 3%, MCF10A rerep -5% and KB-3-1 tox inactive.
For CCC(C)NC(=O)CCC(=O)OC1O[C@H]2OC3(C)CC[C@H]4[C@H](C)CCC(C1C)C24OO3 (stereo partly drawn) the results were KB-V1 MDR tox inactive, PTAP TSG101 blk -4%, SW480 rereplic 18µM*, PINK1 modulator -2%, MCF10A rerep inconclusive and KB-3-1 tox 5.2µM*.
For CCCCn1c(=O)c(C(=O)Nc2cnccn2)c(O)c2ccccc21 the results were KB-V1 MDR tox inconclusive, PTAP TSG101 blk -3%, SW480 rereplic 0%, PINK1 modulator -3%, MCF10A rerep inconclusive and KB-3-1 tox 7.3µM*.
COc1cc2c(c(OC)c1O)-c1ccc(OC)c(=O)cc1C(NC(=O)C(F)(F)F)CC2 (stereo not drawn) was read as KB-V1 MDR tox inconclusive, PTAP TSG101 blk -1%, SW480 rereplic 0.12µM*, PINK1 modulator 8%, MCF10A rerep inconclusive and KB-3-1 tox inconclusive.
CC1CC2CC(=O)C3CCCN4CCCC2[C@]34C1 (stereo partly drawn) was read as PINK1 modulator -1%.
COC(=O)C1=C(C(=O)OC)C2c3ccccc3C1c1ccccc12 was read as KB-V1 MDR tox 15µM*, PTAP TSG101 blk 0%, SW480 rereplic 8%, PINK1 modulator -4%, MCF10A rerep -2% and KB-3-1 tox inactive.
Screening CCCCNC(=O)c1c(N)n(Cc2ccc3c(c2)OCO3)c2nc3ccccc3nc12 returned KB-V1 MDR tox inactive, PTAP TSG101 blk 4%, SW480 rereplic 9%, PINK1 modulator 3%[38.3 µM], MCF10A rerep 6% and KB-3-1 tox inactive.
Screening CC1c2ccccc2-n2nncc2CN1CC1CCCCC1 (stereo not drawn) returned KB-V1 MDR tox inactive, PTAP TSG101 blk -8%, SW480 rereplic 11%[9.22 µM], PINK1 modulator 1%, MCF10A rerep 14% and KB-3-1 tox inactive.
Screening CCOC(=O)c1c(C)n(Cc2ccccc2)c2ccc(O)cc12 returned KB-V1 MDR tox 10µM*, PTAP TSG101 blk -2%, SW480 rereplic -4%, PINK1 modulator 4%, MCF10A rerep inconclusive and KB-3-1 tox inactive.
CC[N+](C)(CC)CCOC(=O)C(O)(c1ccccc1)c1ccccc1 was read as SW480 rereplic 0% and MCF10A rerep 4%.
For CC(CCC(=O)O)C1CCC2C3C(=O)C[C@@H]4CC(=O)CC[C@@]4(C)C3CC(=O)[C@]12C (stereo partly drawn) the results were SW480 rereplic inconclusive, PINK1 modulator 3% and MCF10A rerep 10%.
